Results filed as inconclusive are left out. Calls of active or inactive are those of the source. Unless noted, calls follow the shape of the full dose curve.
Experiments:
[1] = qHTS assay to identify small molecule agonists of the sonic hedgehog signaling (Shh) pathway (AID 1259368); also: nearly all actives have a fitted effect of over 15% in size; also: potency is read from the fitted curve at half-maximal effect;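 as to activity change: NIH/3T3-derived 3T3Gli1-Luc cells carrying a stable Gli1-driven firefly luciferase reporter; series mostly up to about 92 µM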
Procedure, shortened: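 Luminescent signal was taken as a measure of Gli1-controlled luciferase expression in stably transfected NIH/3T3-derived cells that had been treated for 24 hr with compounds delivered in DMSO.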

[2] = qHTS assay to identify small molecule antagonists of the sonic hedgehog signaling (Shh) pathway (AID 1259369); also: nearly all actives have a fitted effect of over 45% in size; also: potency is read from the fitted curve at half-maximal effect
Procedure, shortened: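 Screening used 3T3Gli1-Luc cells at 2,000 per well, compounds delivered in DMSO, and conditioned medium as agonist stimulus; plates incubated 24hr at 37 C and 5% CO2 before a 30min luciferase step.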

[3] = target: Estrogen receptor beta (Homo sapiens) (UniProt Q92731); test: qHTS assay to identify small molecule agonists of the estrogen receptor beta (ER-beta) signaling pathway (AID 1259377; active = well fitted activation curve with a large enough effect in the signal ratio in the repeat runs, not every such curve was filed as active; the % refers to the signal ratio; also: potency is read from the fitted curve at half-maximal effect)
Procedure, shortened: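 Read-out: beta-lactamase FRET fluorescence. Cell line: ER-beta-UAS-bla HEK293T in 2% charcoal-stripped FBS. Exposure: 16 hr at 37C. Substrate step: 2 h at room temperature.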

[4] = target: Estrogen receptor beta (Homo sapiens) (UniProt Q92731); test: qHTS assay to identify small molecule antagonists of the estrogen receptor beta (ER-beta) signaling pathway (AID 1259378; active = well fitted inhibition curve with a large enough effect in the signal ratio in the repeat runs, not every such curve was filed as active; the % refers to the signal ratio)
Procedure, shortened: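 Antagonist mode: compounds added to beta-lactamase reporter HEK293T ER-beta-UAS cells stimulated with E2 (1nM final), 16 hr at 37C. LiveBLAzer B/G FRET substrate, 2 hours room temperature, fluorescence read-out.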

[5] = qHTS assay to identify small molecule agonists of the androgen receptor (AR) signaling pathway in the presence of an antagonist - cell viability counter screen (AID 1259379; active = well fitted curve in the direction sought with a large enough effect in the repeat runs; an effect the other way counts as inactive or inconclusive; also: nearly all actives have a fitted effect of over 25% in size; also: potency is read from the fitted curve at half-maximal effect;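 as to activity change, negative = cytotoxicity: MDA-kb2 human breast cancer cells carrying an MMTV luciferase reporter; series mostly up to about 92 µM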)
Procedure, shortened: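 In MDA-kb2 cells (human breast carcinoma, MMTV-luciferase), compounds at 15 concentrations plus 3.0uM nilutamide; 16 hr, 37C, 0% CO2; CellTiter-Fluor fluorescence read for viability.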

[6] = qHTS assay to identify small molecule agonists of the estrogen receptor beta (ER-beta) signaling pathway - cell viability counter screen (AID 1259380; active = well fitted curve in the direction sought with a large enough effect in the repeat runs; an effect the other way counts as inactive or inconclusive; also: nearly all actives have a fitted effect of over 30% in size)
Procedure, shortened: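 Viability of ER-beta-UAS-bla HEK293T cells was determined by CellTiter-Glo luminescence following 16 hr treatment with test compounds at 37C.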

[7] = qHTS assay to identify small molecule agonists or antagonists of the thyroid stimulating hormone receptor (TSHR) signaling pathway - wild type cell line counter screen (AID 1259384)
Procedure, shortened: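 Counter screen in untransfected Hek293: compounds (15-point titration, triplicate) plus phosphodiesterase inhibitor Ro20-1724 added after 18 h plating; 30 min RT. Intracellular cAMP via competitive d2/cryptate immunoassay, 1 h incubation.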

[8] = qHTS assay to identify small molecule antagonists of the estrogen receptor beta (ER-beta) signaling pathway - cell viability counter screen (AID 1259382; active = well fitted curve in the direction sought with a large enough effect in the repeat runs; an effect the other way counts as inactive or inconclusive;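 also: HEK293T cells carrying ER-beta-UAS-bla reporter stimulated with estradiol; series mostly up to about 92 µM; nearly all actives have a fitted effect of over 55% in size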)
Procedure, shortened: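 Tox21 10K library tested in qHTS format on ER-beta-bla HEK293T cells stimulated with 1nM E2; 16 hr treatment at 37C. Same-well CellTiter-Glo luminescence served as the cell viability measure.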

[9] = target: Estrogen receptor (Homo sapiens) (UniProt P03372); test: qHTS assay to identify small molecule agonists of the estrogen receptor alpha (ER-alpha) signaling pathway in the presence of an antagonist (AID 1259383); also: top concentration of the series differs between compounds; nearly all actives have a fitted effect of over 15% in size
Procedure, shortened: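 In VM7Luc4E2 cells, 4,000 per well, compounds at 15 concentrations were co-incubated 22hr at 37C with 10.0nM final ICI-182,780. Luminescence from the stably transfected 4×ERE-luciferase reporter was recorded 30min after ONE-Glo addition.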

[10] = target: Androgen receptor (Homo sapiens) (UniProt P10275); test: qHTS assay to identify small molecule agonists of the androgen receptor (AR) signaling pathway in the presence of an antagonist (AID 1259381); also: nearly all actives have a fitted effect of over 15% in size; also: potency is read from the fitted curve at half-maximal effect
Procedure, shortened: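 Here, 15-concentration compound series were pin-transferred onto MDA-kb2 MMTV-luciferase cells already dosed with nilutamide (3.0uM final). After 16hr at 37C, ONE-Glo was added and luminescence read 30min later at room temperature.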
% is scaled to controls: 0 for no effect and ±100 for the full control effect.

Androgen receptor (Homo sapiens), sequence (P10275 whole entry, looked up): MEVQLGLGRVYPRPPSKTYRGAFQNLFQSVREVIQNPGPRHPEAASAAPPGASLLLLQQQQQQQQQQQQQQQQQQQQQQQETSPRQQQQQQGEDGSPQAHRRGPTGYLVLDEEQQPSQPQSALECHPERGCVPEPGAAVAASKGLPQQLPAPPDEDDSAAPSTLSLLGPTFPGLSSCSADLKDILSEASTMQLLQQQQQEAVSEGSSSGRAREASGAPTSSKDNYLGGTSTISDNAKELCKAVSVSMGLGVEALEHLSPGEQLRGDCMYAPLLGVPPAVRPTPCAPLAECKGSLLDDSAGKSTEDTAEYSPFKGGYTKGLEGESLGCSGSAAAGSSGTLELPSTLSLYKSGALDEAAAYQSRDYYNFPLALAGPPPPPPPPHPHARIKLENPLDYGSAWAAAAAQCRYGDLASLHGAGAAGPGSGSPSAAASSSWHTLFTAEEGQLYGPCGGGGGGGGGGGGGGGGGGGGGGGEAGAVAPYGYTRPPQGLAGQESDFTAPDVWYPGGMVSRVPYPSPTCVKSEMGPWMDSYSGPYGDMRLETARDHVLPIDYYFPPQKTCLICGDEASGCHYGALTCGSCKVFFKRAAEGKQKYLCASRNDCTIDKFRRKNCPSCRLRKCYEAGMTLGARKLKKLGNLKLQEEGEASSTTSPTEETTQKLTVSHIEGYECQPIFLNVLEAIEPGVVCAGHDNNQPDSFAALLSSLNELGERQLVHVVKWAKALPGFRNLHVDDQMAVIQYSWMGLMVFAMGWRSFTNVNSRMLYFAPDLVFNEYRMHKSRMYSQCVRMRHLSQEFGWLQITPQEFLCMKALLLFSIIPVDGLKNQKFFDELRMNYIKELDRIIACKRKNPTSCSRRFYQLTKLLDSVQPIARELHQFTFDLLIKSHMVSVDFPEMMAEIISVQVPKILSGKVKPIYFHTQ
Estrogen receptor beta (Homo sapiens), sequence (Q92731 whole entry, looked up): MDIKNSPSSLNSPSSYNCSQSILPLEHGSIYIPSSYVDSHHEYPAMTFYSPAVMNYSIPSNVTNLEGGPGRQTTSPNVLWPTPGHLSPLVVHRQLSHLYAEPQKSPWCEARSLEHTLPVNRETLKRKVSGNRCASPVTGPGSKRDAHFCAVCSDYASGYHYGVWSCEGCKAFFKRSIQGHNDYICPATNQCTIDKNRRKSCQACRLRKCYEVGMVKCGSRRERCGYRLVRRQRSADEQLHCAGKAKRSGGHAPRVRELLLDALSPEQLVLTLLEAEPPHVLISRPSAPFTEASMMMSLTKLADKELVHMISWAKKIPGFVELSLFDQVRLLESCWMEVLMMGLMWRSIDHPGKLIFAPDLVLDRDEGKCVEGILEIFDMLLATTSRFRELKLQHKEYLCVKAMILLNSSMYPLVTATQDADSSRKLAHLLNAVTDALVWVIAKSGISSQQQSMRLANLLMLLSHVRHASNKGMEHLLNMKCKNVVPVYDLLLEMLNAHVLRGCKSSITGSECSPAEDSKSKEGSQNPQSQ
Estrogen receptor (Homo sapiens), sequence (P03372 whole entry, looked up): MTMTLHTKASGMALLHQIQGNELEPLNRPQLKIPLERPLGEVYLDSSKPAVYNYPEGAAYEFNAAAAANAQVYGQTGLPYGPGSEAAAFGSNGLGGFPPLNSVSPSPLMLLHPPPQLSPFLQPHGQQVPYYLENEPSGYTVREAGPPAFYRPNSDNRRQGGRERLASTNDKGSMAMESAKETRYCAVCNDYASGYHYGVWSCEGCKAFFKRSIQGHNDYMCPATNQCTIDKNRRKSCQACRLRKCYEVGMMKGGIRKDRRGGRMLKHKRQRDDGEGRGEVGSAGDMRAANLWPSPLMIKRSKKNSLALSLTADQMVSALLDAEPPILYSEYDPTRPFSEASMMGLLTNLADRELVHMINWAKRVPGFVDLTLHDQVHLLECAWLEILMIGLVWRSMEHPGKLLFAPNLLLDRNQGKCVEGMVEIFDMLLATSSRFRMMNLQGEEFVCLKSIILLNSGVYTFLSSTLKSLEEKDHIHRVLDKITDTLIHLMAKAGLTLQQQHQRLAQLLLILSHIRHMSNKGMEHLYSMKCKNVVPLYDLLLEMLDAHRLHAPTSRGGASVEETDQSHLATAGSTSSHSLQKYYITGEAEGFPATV

FC1(F)C(F)(F)C(F)(F)C2(F)C(F)(C1(F)F)C(F)(F)C(F)(F)C1(F)C(F)(F)C(F)(F)C(F)(F)C(F)(F)C12F (stereo not drawn)
inactive: Potency [1] | Potency [2] | Potency [3] | Potency [4] | Potency [5] | Potency [6] | outcome [7]

c1ccc(CN(Cc2ccccc2)Cc2ccccc2)cc1
inactive: Potency [1] | Potency [2] | Potency [3] | Potency [5] | Potency [8] | outcome [7]

CCCCCCCCCCCCSCCOCCO
inactive: Potency [1] | Potency [2] | Potency [3] | Potency [5] | Potency [6] | Potency [8] | Potency [9] | outcome [7]

Nc1ncnc2c1ncn2[C@@H]1O[C@H](CO)[C@@H](O)[C@H]1O
inactive: Potency [1] | Potency [2] | Potency [3] | Potency [5] | Potency [6] | Potency [8] | Potency [9] | outcome [7]

NCCOCCOCCN
inactive: Potency [1] | Potency [2] | Potency [3] | Potency [4] | Potency [5] | Potency [10] | outcome [7]

CCC(C)C1N=C(C)C(C)S1 (stereo not drawn)
inactive: Potency [1] | Potency [2] | Potency [3] | Potency [4] | Potency [5] | Potency [6] | Potency [8] | outcome [7]

C=C[Si]1(C)O[Si](C)(C=C)O[Si](C)(C=C)O[Si](C)(C=C)O1 (stereo not drawn)
active: Potency [2] 30.6 µM
inactive: Potency [1] | Potency [3] | Potency [4] | Potency [5] | Potency [6] | Potency [8] | outcome [7]

O=C(O)c1c2ccccc2cc2ccccc12
inactive: Potency [1] | Potency [2] | Potency [3] | Potency [4] | Potency [6] | Potency [8] | Potency [9] | outcome [7]

CC(=O)Nc1ccn(C2COC(COC(=O)c3ccccc3)O2)c(=O)n1 (stereo not drawn)
inactive: Potency [1] | Potency [2] | Potency [3] | Potency [4] | Potency [5] | Potency [6] | Potency [8] | outcome [7]

O=C1c2ccccc2C(=O)c2c1ccc(O)c2O
active: Potency [3] 7.5 µM | Potency [5] 23.7 µM
inactive: Potency [1] | Potency [2] | Potency [6] | Potency [8] | outcome [7]

CC(=O)Nc1cccc(N)c1
inactive: Potency [1] | Potency [2] | Potency [3] | Potency [4] | Potency [5] | Potency [6] | Potency [9] | outcome [7]

CCN(CCCCOC(=O)c1ccc(OC)c(OC)c1)C(C)Cc1ccc(OC)cc1 (stereo not drawn)
inactive: Potency [1] | Potency [2] | Potency [3] | Potency [4] | Potency [5] | Potency [8] | outcome [7]

C=C[Si](OCC)(OCC)OCC
inactive: Potency [1] | Potency [2] | Potency [3] | Potency [4] | Potency [5] | Potency [6] | outcome [7]

Cc1cc(N)n(-c2ccccc2)n1
inactive: Potency [1] | Potency [2] | Potency [3] | Potency [4] | Potency [5] | Potency [6] | Potency [9] | outcome [7]

O=C1c2ccccc2C(=O)C1c1ccc2cc(S(=O)(=O)O)cc(S(=O)(=O)O)c2n1
inactive: Potency [1] | Potency [2] | Potency [3] | Potency [4] | Potency [8] | outcome [7]
active: Potency [5] 29.5 µM

CCCCCCCCCCCCCCCCCCCl
inactive: activity change [1] 0.949% [at 8.39 µM, hits give high values] | activity change, negative = inhibition [2] -7.01% [at 8.39 µM] | activation [3] -3.3% [at 8.39 µM] | activity, negative = inhibition [4] 21.3% [at 8.39 µM] | activity change, negative = cytotoxicity [5] 1.57% [at 8.39 µM] | activity change, negative = cytotoxicity [6] 2.61% [at 8.39 µM] | activation [9] 0.705% [at 8.39 µM] | cAMP activity change [7] -0.012% [at 8.39 µM]

CCCCCCCCNC
inactive: Potency [1] | Potency [2] | Potency [3] | Potency [4] | Potency [5] | Potency [6] | Potency [8] | outcome [7]

CC1=CC(=C(c2ccc(N)cc2)c2ccc(N)cc2)C=CC1=N
active: Potency [5] 3.1 µM
inactive: activity change [1] -2.79% [at 8.39 µM, hits give high values] | activity change, negative = inhibition [2] -22.7% [at 8.39 µM] | activation [3] -6.24% [at 8.39 µM] | activation [9] 0.281% [at 8.39 µM] | cAMP activity change [7] -1.93% [at 8.39 µM]

CC(CN=Cc1ccccc1O)N=Cc1ccccc1O (stereo not drawn)
inactive: Potency [1] | Potency [2] | Potency [3] | Potency [4] | Potency [5] | Potency [6] | outcome [7]

O=C(O)c1ccccc1[N+](=O)[O-]
inactive: Potency [1] | Potency [2] | Potency [3] | Potency [4] | Potency [5] | Potency [6] | Potency [8] | outcome [7]

C/C(=C\C(C)CC(C)CC(C)C)C1CC(=O)OC1=O (stereo not drawn)
inactive: Potency [1] | Potency [2] | Potency [3] | Potency [5] | Potency [8] | Potency [9] | outcome [7]

CCC(=O)O[C@]1(C(=O)COC)[C@@H](C)C[C@H]2[C@@H]3CCC4=CC(=O)C=C[C@]4(C)C3(F)[C@@H](O)C[C@@]21C (stereo partly drawn)
active: Potency [1] 13.3 µM | Potency [10] 0.006 µM
inactive: Potency [2] | Potency [3] | Potency [5] | Potency [6] | Potency [8] | outcome [7]

CC1(C)[C@@H]2CC[C@]3(C2)[C@@H]1C(=O)CCC3(C)C
inactive: Potency [1] | Potency [2] | Potency [3] | Potency [4] | Potency [5] | Potency [10] | Potency [8] | Potency [9] | outcome [7]

O=C(OCCOCCOCCOC(=O)c1ccccc1)c1ccccc1
inactive: Potency [1] | Potency [2] | Potency [3] | Potency [4] | Potency [5] | Potency [6] | Potency [9] | outcome [7]

CC(C)=CCC/C(C)=C/C=N/O
inactive: Potency [1] | Potency [2] | Potency [3] | Potency [4] | Potency [5] | Potency [6] | outcome [7]

Clc1cccc(C(c2ccc3nc[nH]c3c2)n2ccnc2)c1 (stereo not drawn)
inactive: Potency [1] | Potency [2] | Potency [4] | Potency [5] | Potency [10] | Potency [8]

CCOc1ccccc1O
inactive: Potency [1] | Potency [2] | Potency [4] | Potency [5] | Potency [6] | Potency [8] | outcome [7]

CC(C)=CCC[C@H](C)CCO
inactive: Potency [1] | Potency [2] | Potency [4] | Potency [5] | Potency [6] | Potency [8] | Potency [9] | outcome [7]

CC(O)C(C)O (stereo not drawn)
inactive: Potency [1] | Potency [2] | Potency [4] | Potency [5] | Potency [6] | Potency [8] | outcome [7]

CCCCCO
inactive: Potency [1] | Potency [2] | Potency [4] | Potency [5] | Potency [6] | Potency [8] | outcome [7]

From PubChem BioAssay (Tox21)
